# Laboratory results as given in PubChem BioAssay (Tox21).
# Records with an inconclusive call do not appear. Entries that show only a call come without a potency. A number with no mark means an inactive call. Activity calls are given as the source filed them. Calls come from the whole dose curve; as a rule, active = well fitted curve in the direction sought with a large enough effect in the repeat runs; inconclusive = weak or mixed curves; inactive = no such curve, though single readings can be large; an effect the other way counts as inactive or inconclusive.
# Legend:
# [1] = biological target: Cytochrome P450 2C19 (Homo sapiens) (UniProt P33261); test: Cytochrome P450 Family 2 Subfamily C Member 19 (CYP2C19) small molecule antagonists: luciferase reporter qHTS assay (AID 1671197); note: nearly all actives have a fitted effect of over 65% in size
# In short: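 P450-Glo CYP2C19 screening system; proluciferin substrate; DMSO compound stocks; 10 min RT preincubation; NADPH regeneration, 1 h at 37C; luciferin detection reagent, 20 min RT; luminescence as RLU.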
# [2] = biological target: Cytochrome P450 2C9 (Homo sapiens) (UniProt P11712); test: Cytochrome P450 Family 2 Subfamily C Member 9 (CYP2C9) small molecule antagonists: luciferase reporter qHTS assay (AID 1671198); note: nearly all actives have a fitted effect of over 50% in size
# In short: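 Enzyme-substrate mix preincubated with compound 10 min at room temperature; reaction started with NADPH regeneration solution, 1 h 37C. Luminescent luciferin product read after 20 min detection reagent.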
# [3] = biological target: Cytochrome P450 1A2 (Homo sapiens) (UniProt P05177); test: Cytochrome P450 Family 1 Subfamily A Member 2 (CYP1A2) small molecule antagonists: luciferase reporter qHTS assay (AID 1671199); note: nearly all actives have a fitted effect of over 50% in size
# In short: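 Human CYP1A2 activity measured with a P450-Glo proluciferin substrate; compounds in DMSO preincubated 10 min at room temperature with enzyme-substrate mix, then NADPH regeneration system added for 1 h. Luciferin detection reagent, 20 min, luminescence read.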
# [4] = biological target: Voltage-gated inwardly rectifying potassium channel KCNH2 (Homo sapiens) (UniProt Q12809); test: Human Ether-a-go-go-Related Gene (hERG) channel small molecule antagonists: fluorescence cell-based qHTS assay (AID 1671200); note: nearly all actives have a fitted effect of over 50% in size
# In short: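 Read-out: thallium influx as a surrogate for potassium, tracked as fluorescence (480 nm ex/540 nm em) every second for 2 min after Stimulus Buffer addition in dye-loaded hERG-U2OS cells.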
# [5] = biological target: Cytochrome P450 3A4 (Homo sapiens) (UniProt P08684); test: Cytochrome P450 Family 3 Subfamily A Member 4 (CYP3A4) small molecule antagonists: luciferase reporter qHTS assay (AID 1671201); note: nearly all actives have a fitted effect of over 50% in size
# In short: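 Luminescent readout (RLU) proportional to CYP3A4 activity, from luciferin generated off a proluciferin substrate. Enzyme–substrate mix plus compound 10 min at room temp, NADPH regeneration 1 h, detection reagent 20 min.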
# Potency is the fitted concentration of half-maximal effect.
# Sequence of Cytochrome P450 3A4 (Homo sapiens) (P08684 whole entry, looked up): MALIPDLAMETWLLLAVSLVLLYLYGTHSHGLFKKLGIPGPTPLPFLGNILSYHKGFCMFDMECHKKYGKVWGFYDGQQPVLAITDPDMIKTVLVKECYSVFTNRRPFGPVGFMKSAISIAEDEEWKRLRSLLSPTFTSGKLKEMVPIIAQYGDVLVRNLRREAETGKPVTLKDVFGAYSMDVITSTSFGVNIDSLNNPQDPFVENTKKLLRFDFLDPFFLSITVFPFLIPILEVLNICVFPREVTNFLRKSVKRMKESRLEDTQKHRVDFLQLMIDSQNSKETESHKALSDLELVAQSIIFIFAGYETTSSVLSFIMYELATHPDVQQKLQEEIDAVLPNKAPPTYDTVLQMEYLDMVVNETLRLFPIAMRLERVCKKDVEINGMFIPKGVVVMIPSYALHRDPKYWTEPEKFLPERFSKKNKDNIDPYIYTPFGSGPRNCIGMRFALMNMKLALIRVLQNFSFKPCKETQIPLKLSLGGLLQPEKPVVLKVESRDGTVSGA
# Sequence of Cytochrome P450 2C9 (Homo sapiens) (P11712 whole entry, looked up): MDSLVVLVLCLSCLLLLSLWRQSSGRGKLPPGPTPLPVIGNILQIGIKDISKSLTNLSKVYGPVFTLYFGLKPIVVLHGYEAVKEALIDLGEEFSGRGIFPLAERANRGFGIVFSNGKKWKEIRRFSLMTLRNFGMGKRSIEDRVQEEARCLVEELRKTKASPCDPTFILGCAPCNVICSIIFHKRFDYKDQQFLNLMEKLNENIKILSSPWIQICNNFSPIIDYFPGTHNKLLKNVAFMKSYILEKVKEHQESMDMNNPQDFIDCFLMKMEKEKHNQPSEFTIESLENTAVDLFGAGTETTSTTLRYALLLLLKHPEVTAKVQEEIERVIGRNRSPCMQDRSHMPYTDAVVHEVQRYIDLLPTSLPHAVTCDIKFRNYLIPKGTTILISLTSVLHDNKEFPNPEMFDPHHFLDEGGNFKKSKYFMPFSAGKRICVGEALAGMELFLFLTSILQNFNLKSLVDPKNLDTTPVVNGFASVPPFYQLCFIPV
# Sequence of Voltage-gated inwardly rectifying potassium channel KCNH2 (Homo sapiens) (Q12809 whole entry, looked up): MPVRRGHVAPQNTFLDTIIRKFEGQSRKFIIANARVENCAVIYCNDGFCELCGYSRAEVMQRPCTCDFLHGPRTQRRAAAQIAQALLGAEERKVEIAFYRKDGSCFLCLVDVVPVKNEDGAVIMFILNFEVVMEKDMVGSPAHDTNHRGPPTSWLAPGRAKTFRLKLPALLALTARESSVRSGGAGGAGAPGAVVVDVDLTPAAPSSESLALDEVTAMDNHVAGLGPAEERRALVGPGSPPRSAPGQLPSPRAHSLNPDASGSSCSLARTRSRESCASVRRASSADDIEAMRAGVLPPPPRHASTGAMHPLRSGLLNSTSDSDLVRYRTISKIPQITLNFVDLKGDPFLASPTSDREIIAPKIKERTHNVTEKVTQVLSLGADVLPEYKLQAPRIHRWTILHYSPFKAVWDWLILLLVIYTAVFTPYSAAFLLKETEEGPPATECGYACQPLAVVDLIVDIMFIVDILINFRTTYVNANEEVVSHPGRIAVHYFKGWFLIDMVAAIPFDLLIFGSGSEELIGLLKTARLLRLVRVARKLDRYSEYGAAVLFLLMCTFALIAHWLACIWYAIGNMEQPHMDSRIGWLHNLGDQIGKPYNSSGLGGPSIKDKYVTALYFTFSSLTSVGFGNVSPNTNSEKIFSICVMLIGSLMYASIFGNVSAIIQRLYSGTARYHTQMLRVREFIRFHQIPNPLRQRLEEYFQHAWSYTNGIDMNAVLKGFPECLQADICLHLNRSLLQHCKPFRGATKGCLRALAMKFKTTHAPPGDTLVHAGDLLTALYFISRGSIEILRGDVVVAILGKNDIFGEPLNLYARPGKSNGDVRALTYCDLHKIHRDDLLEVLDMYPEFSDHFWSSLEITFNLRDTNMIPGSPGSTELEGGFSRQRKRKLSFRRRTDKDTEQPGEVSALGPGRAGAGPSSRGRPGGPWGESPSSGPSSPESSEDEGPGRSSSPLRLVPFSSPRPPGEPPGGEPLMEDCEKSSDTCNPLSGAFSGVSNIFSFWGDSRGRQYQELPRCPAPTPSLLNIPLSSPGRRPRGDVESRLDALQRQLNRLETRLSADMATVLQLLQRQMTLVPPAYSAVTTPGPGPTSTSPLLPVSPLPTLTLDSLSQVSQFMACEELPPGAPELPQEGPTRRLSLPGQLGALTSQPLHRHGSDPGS
# Sequence of Cytochrome P450 2C19 (Homo sapiens) (P33261 whole entry, looked up): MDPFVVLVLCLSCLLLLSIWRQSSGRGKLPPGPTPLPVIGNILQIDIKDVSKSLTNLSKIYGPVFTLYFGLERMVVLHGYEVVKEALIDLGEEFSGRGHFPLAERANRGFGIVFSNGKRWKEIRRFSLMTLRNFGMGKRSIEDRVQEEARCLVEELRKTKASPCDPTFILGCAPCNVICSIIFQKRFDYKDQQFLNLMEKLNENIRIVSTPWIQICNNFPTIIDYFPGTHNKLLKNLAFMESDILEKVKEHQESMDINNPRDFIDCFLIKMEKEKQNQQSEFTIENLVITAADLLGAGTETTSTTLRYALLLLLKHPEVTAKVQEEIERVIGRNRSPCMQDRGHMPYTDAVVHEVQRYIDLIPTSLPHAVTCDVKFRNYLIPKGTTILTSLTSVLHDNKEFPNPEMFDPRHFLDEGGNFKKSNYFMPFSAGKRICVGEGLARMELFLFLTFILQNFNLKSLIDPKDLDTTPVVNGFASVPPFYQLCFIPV
# Sequence of Cytochrome P450 1A2 (Homo sapiens) (P05177 whole entry, looked up): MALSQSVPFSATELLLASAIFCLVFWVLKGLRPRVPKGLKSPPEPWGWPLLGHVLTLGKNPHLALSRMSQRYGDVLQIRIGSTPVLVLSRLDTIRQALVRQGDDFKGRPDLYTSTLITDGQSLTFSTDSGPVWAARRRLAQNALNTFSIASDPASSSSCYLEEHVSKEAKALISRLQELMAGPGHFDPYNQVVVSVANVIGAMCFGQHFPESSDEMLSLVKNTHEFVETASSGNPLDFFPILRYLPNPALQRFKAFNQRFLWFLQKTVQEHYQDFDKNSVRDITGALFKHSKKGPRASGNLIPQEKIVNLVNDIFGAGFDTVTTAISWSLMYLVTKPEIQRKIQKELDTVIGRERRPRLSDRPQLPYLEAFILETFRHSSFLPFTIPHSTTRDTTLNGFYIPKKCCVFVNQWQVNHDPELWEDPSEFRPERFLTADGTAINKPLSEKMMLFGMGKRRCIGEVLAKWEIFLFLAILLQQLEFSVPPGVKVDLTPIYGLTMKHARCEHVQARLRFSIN
Compound,Potency [1],Potency [2],Potency [3],Potency [4],Potency [5]
CCN(CC)CCNC(C(=O)OCCC(C)C)c1ccccc1 (stereo unspecified),inactive,inactive,inactive,9.52 µM (active),–
COc1ccc2[nH]c(S(=O)Cc3ncc(C)c(OC)c3C)nc2n1 (stereo unspecified),34.7 µM (active),17.4 µM (active),24.5 µM (active),inactive,–
CC(=O)c1c(C)c([N+](=O)[O-])c(C(C)(C)C)c([N+](=O)[O-])c1C,31.7 µM (active),inactive,11.2 µM (active),inactive,–
CCCCCC/C=C/C=O,71 µM (active),63.3 µM (active),inactive,inactive,inactive
NCc1ccccc1,inactive,inactive,31.7 µM (active),inactive,–
Nc1cnn([C@@H]2O[C@H](CO)[C@@H](O)[C@H]2O)c(=O)n1,inactive,inactive,inactive,inactive,–
O=C1[C@H](CC[C@H](O)c2ccc(F)cc2)[C@@H](c2ccc(O)cc2)N1c1ccc(F)cc1,2.75 µM (active),8.71 µM (active),–,–,–
O=C(c1ccc(O)cc1)c1ccc(O)cc1,39.9 µM (active),inactive,39.9 µM (active),inactive,–
Cc1nc2ccccc2n1Cc1ccc(Cl)cc1,3.09 µM (active),13.8 µM (active),7.23 µM (active),inactive,–
Nc1ccc(C(=O)Nc2ccccc2N)cc1,inactive,inactive,inactive,inactive,–
C#CCOC(=O)[C@@H](C)Oc1ccc(Oc2ncc(Cl)cc2F)cc1,17.7 µM (active),31.6 µM (active),5 µM (active),–,–
S=C(S)NCCNC(=S)S,31.2 µM (active),35 µM (active),inactive,inactive,–
O=S1(=O)c2cccc3cccc(c23)N1CCCN1CCN(c2ccc(F)cc2)CC1,24.5 µM (active),inactive,15.5 µM (active),–,–
CC(C(=O)O)c1ccc(C(=O)c2ccccc2)s1 (stereo unspecified),4.9 µM (active),17.4 µM (active),9.11 µM (active),inactive,inactive
COC(=O)C(C)=O,71.3 µM (active),inactive,31.9 µM (active),inactive,–
Cc1cc(CC(=O)O)c(C)n1-c1ccc(Cl)cc1,7.76 µM (active),15.5 µM (active),inactive,inactive,–
CCCCC(CC)COCCCN (stereo unspecified),5.58 µM (active),35.2 µM (active),11.1 µM (active),38.5 µM (active),–
CCOC(=O)[C@H](CCc1ccccc1)N[C@H]1CCc2ccccc2N(CC(=O)O)C1=O,6.92 µM (active),8.71 µM (active),12.9 µM (active),–,–

Compound,Potency [1],Potency [2],Potency [3],Potency [4],Potency [5]
CCCCCOC(=O)c1ccc(O)cc1,28.6 µM (active),36 µM (active),2.55 µM (active),–,–
Cc1ccc(C(N)=O)cc1N,44.8 µM (active),inactive,35.6 µM (active),inactive,–
Nc1nc(N)c(-c2ccccc2)s1,inactive,inactive,30.9 µM (active),inactive,–
C=CC[N+]1([C@H]2C[C@H]3[C@@H]4CC[C@H]5C[C@H](OC(C)=O)[C@@H](N6CCCCC6)C[C@]5(C)[C@H]4CC[C@]3(C)[C@H]2OC(=O)CC)CCCCC1,inactive,inactive,inactive,inactive,–
CCCc1ccccc1,inactive,inactive,inactive,inactive,–
CCCC[C@H]1CN(CC2CCOCC2)C(=O)OC12CCN(C1(C)CCN(C(=O)c3c(C)ncnc3C)CC1)CC2,inactive,inactive,35.2 µM (active),12.2 µM (active),–
CCOC(=O)CC(C)C,inactive,inactive,inactive,inactive,inactive
O=C(Nc1ccccc1)OCC(CN1CCCCC1)OC(=O)Nc1ccccc1 (stereo unspecified),8.71 µM (active),17.4 µM (active),inactive,6.01 µM (active),–
Cc1cc(O)ccc1N,17.9 µM (active),20.1 µM (active),17.9 µM (active),inactive,11.3 µM (active)
CCN1CCC[C@H]1CNC(=O)c1c(OC)ccc(Br)c1OC,inactive,inactive,inactive,inactive,inactive
CC/C(=C\C(=N/O)C(N)=O)C(C)[N+](=O)[O-] (stereo unspecified),inactive,inactive,inactive,inactive,inactive
C=CC(=O)OCC(C)OCC(C)OCC(C)OC(=O)C=C (stereo unspecified),3.56 µM (active),35.6 µM (active),6.33 µM (active),inactive,5.03 µM (active)
Cc1occc1S,56.4 µM (active),35.6 µM (active),inactive,inactive,28.3 µM (active)
CCCCCCCC/C=C\CCCCCCCC(N)=O,inactive,inactive,35.6 µM (active),inactive,inactive
O=C(Cl)c1ccc([N+](=O)[O-])cc1,inactive,inactive,55.4 µM (active),inactive,inactive
CC1(C)[C@H]2CC[C@]1(C)[C@H](O)C2,inactive,inactive,inactive,inactive,inactive
C=Cc1c(C)c2cc3[nH]c(cc4nc(cc5nc(cc1[nH]2)C(C)=C5CCC(=O)O)C(CCC(=O)O)=C4C)c(C)c3C=C,inactive,inactive,inactive,inactive,inactive
O=C(CC(=O)c1ccccc1)c1ccccc1,24.1 µM (active),38.2 µM (active),3.82 µM (active),inactive,inactive
